# A selection: hits, their analogues and other compounds. The true share with any hit is near 2.4%.
# Cruzain Triton: blocks cruzain activity in presence of Triton detergent; purified cruzain, Z-FR-AMC fluorescence, 0.01% Triton; P25779; hit rate 0.43% among 200,000; Potency, µM, for the others: max response, negative = inhibition, hits mostly inhibitors;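 note: plate controls were neutral wells for no effect and buffer without enzyme for full effect; nearly all actives have a fitted effect of over 40% in size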
# Target sequence (P25779 123-467 limits assumed): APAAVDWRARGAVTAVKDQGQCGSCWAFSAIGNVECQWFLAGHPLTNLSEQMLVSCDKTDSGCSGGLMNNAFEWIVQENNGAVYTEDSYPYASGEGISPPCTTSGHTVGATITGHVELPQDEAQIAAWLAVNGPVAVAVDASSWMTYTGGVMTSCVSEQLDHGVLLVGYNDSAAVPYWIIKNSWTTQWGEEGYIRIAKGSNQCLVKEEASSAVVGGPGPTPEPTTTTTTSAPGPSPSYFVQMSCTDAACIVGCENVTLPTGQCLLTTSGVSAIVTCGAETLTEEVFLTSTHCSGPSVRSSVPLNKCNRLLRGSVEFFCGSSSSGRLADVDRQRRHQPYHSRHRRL
#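 Z-FR-AMC hydrolysis (2 uM substrate) by cruzain (1.5 nM) monitored kinetically at ex 360/em 450 nm after 15 min room-temperature compound exposure; 0.01% Triton X-100, pH 5.5, 5 mM DTT.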
# Cruzain inh noDet: cruzain (T. cruzi) inhibition without detergent | AID 1476 | P25779 | purified cruzain, Z-FR-AMC fluorescence, no detergent | Potency, µM, for the others: max response, negative = inhibition, actives largely listed as inhibitors | hit rate 2.3% among 200,000;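 note: plate controls were enzyme without inhibitor for no effect and buffer without enzyme for full effect; nearly all actives have a fitted effect of over 40% in size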
#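 Detergent-free condition (0.00005% Triton X-100) in acetate buffer pH 5.5 with DTT. 1.5 nM enzyme and compound were pre-mixed 15 min, then 2 uM Z-FR-AMC substrate added; reaction progress from fluorescence change between first and third reads (60 s).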
# Active calls of the source: *; ? = inconclusive. Calls come from the whole dose curve; as a rule, active = well fitted curve in the direction sought with a large enough effect; inconclusive = small, poorly fitted or top-dose-only effect, or another doubt; inactive = no such curve, though single readings can be large; an effect the other way counts as inactive or inconclusive. Potency is the fitted concentration of half-maximal effect.
SMILES,Cruzain Triton,Cruzain inh noDet
CC(=O)c1cccc(NC(=O)c2nc3ccccc3nc2N2CCCCC2)c1,-4.1%,14.3%
CC(C)Cn1nnnc1S(=O)(=O)Cc1cccc(C#N)c1,2.8%,-0.9%
CC(=O)OCc1nc2ccccc2s1,1.9%,-7.0%
COc1ccc(C2c3c(ccc4ccccc34)Oc3ncn4nc(Cc5ccccc5)nc4c32)cc1OC (stereo not drawn),-1.6%,?
Cc1cccc(N2CCN(S(=O)(=O)c3ccc(F)c(C(=O)Nc4cccc(Cl)c4C)c3)CC2C)c1 (stereo not drawn),0.8%,12.6µM*
CCN(C(=O)c1cccn(Cc2cccc(Cl)c2)c1=O)c1ccccc1,-0.9%,3.5%
COc1ccc(C(C(=O)NC2CCCCC2)N(C(=O)c2sc(C)nc2C)c2ccccc2)cc1 (stereo not drawn),-2.0%,0.8%
CCC(CC)C1=NN2C(=N)/C(=C\c3cc(C)n(-c4cccc(C)c4)c3C)C(=O)N=C2S1,-8.2%,25.1µM*
O=C(/C=C1\SC(=O)N(CC(=O)Nc2ccc(Cl)cc2)C1=O)Nc1ccc(F)cc1,-2.6%,?
CCc1ccc2oc(-c3cc(N=Cc4cccc(OC)c4O)ccc3O)nc2c1,-9.8%,15.8µM*
CN(C)S(=O)(=O)c1ccc(C(=O)Nc2nnc(SCc3ccccc3)s2)cc1,-2.7%,3.16µM*
COc1ccccc1NC(=O)c1nc[nH]c1C(=O)Nc1ccccc1OC,4.8%,10µM*
Cc1ccc(-n2ncc3c(=O)n(Cc4cccc(Cl)c4)cnc32)cc1C,0.0%,14.9%
Cc1ccc2nc(NC(=O)c3ccc(Cl)s3)sc2c1,0.9%,12.6µM*
COc1ccccc1CNC(=O)C1CCCN(C(=O)c2cnn(-c3ccc(F)cc3)c2-n2cccc2)C1 (stereo not drawn),-3.6%,?
O=S(=O)(Cl)c1ccccc1,4.2%,-2.6%
N#Cc1c(Nc2ccccc2)sc(C(=O)c2ccccc2)c1N,-10.8%,-6.7%
CCn1c(C(=O)NCc2ccc(C)cc2)cc2sc(Cl)cc21,-5.0%,0.3%
O=C(Nc1ccc(Cl)cc1Cl)c1ccc(-c2ccccc2)cc1,0.0%,25.1µM*
COc1cc(NC(=O)C2CCCN(S(=O)(=O)c3ccc4c(c3)oc(=O)n4C)C2)c(C(=O)O)cc1OC (stereo not drawn),-0.8%,11.8%
CC1(C)C2([N+](=O)[O-])CN3CC1([N+](=O)[O-])CN(C2)C3c1ccccc1 (stereo not drawn),3.9%,20µM*
C(#Cc1ccccc1)C[N+]1(CC#Cc2ccccc2)CCCC1,-3.0%,-13.2%
COc1cccc(C2CC(c3cccs3)=NN2C(=O)CSc2nc3ccccc3s2)c1OC (stereo not drawn),?,12.6µM*
CSc1ccc(/C=N/NC(=O)COc2ccc(Br)cc2Cl)cc1,-0.2%,25.1µM*
O=C(CSc1ncnc2scc(-c3ccc(Cl)cc3)c12)NCc1ccc2c(c1)OCO2,-0.7%,?
SMILES,Cruzain Triton,Cruzain inh noDet
CCOC(=O)N1CCC(NC(=O)c2ccc3c(c2)N(Cc2ccccc2)C(=O)c2ccccc2S3(=O)=O)CC1,-3.0%,?
COc1ccccc1C(=O)Nc1c(C(=O)N2CCN(c3ccccc3F)CC2)oc2ccccc12,-4.4%,-0.2%
CCc1c(C)nc(SCc2nc(-c3ccccc3C)no2)[nH]c1=O,-0.8%,-3.5%
COc1ccc(N2CCN(C(CNC(=O)c3ccc(C)cc3)c3ccc4c(c3)OCO4)CC2)cc1 (stereo not drawn),-4.8%,7.1%
S=C(NCc1ccc2[nH]c3c(c2c1)CCCC3)Nc1ccccc1,-9.9%,31.6µM*
C/C(CCc1ccc2c(c1)OCO2)=N\N=C(/N)SC1CC(=O)N(c2ccccc2F)C1=O (stereo not drawn),-29.2%,15.8µM*
COc1cc(OC)cc(C(=O)Oc2c(Sc3ccccc3)c(C)nn2C(C)(C)C)c1,-4.3%,-5.9%
CCc1ccc(NC(=O)Cn2c(=O)n(CC3CCCO3)c(=O)c3cc(OC)c(OC)cc32)cc1 (stereo not drawn),-2.6%,8.6%
CC1=NN(c2ccc(Br)cc2)C(=O)/C1=C/c1cccs1,-5.1%,-1.2%
CNc1nc(-c2c(C)noc2C)nc2ccccc12,-0.2%,1.3%
COC(=O)N1CCC2(CCCN(c3ccc(-c4ccccc4)cc3)C2)CC1,-4.7%,-5.2%
CCOC(=O)c1ccc(N2Cc3ccccc3C2=N)cc1,0.6%,-20.5%
Cc1cccc(N=Nc2ccc(O)c3ncccc23)c1,1.9%,20µM*
CC(C)C[C@@H](CC(=O)N[C@H](CC(=O)N[C@@H]1CCNC[C@H]1C(=O)N[C@H](CC(=O)N[C@@H](CCC(=O)O)CC(=O)O)Cc1c[nH]c2ccccc12)C(C)C)NC(=O)[C@@H]1CNCC[C@H]1N,1.1%,-6.4%
